The record followed here is PubChem BioAssay AID1851 (National Center for Advancing Translational Sciences (NCATS), 2009).

What is called AC50 is the midpoint of the concentration-response curve, whichever way the signal moves.

“And” between values parts separate entries of the source, which are not always exact repeats. Equal entries are not always repeated. Out of some 16,000 compounds screened, about 2,600 (16%) were called active. Roughly 20% stayed inconclusive and do not appear here. Calls come from the whole dose curve; as a rule, active = well fitted curve in the direction sought with a large enough effect; inconclusive = small, poorly fitted or top-dose-only effect, or effect the other way; inactive = no such curve, though single readings can be large or run the other way. The entries come from a sample that favours actives as a whole.
% is set by controls: 0 for no effect and ±100 for the full control effect.

In this experiment the target is Cytochrome P450 2D6 (Homo sapiens) (UniProt P10635). As to the kind of experiment: Cytochrome panel assay with activity outcomes. The conditions noted are these: recombinant CYP, pro-luciferin dealkylation, luminescence, p450-cyp2d6; series mostly up to 57.1 µM; activity, negative = inhibition: at the top concentration.
Cytochrome P450 2D6 (Homo sapiens), sequence (P10635 whole entry, looked up): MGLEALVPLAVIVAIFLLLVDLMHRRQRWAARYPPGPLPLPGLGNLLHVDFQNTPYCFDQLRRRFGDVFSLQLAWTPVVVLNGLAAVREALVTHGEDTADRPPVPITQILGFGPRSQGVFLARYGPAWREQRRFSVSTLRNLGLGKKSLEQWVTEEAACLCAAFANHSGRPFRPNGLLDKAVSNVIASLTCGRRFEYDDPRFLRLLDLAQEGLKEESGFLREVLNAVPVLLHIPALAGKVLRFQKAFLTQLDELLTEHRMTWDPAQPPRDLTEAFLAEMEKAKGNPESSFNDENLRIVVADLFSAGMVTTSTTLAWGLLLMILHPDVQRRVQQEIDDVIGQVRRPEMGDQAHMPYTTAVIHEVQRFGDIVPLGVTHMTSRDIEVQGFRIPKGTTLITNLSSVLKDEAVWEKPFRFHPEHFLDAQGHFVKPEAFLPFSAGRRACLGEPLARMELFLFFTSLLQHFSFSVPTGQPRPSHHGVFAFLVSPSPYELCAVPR
Turning to `O=C(CCCN1CCC2(CC1)C(=O)N(Cc1cccc(F)c1)CN2c1ccccc1)c1ccc(F)cc1`, the AC50 is 3.16 µM (active).

Turning to `O=C(Nc1ccccc1)N1CC[C@@]2(CCCN(C(=O)Oc3ccccc3)C2)C1`, the “activity, negative = inhibition” value is -0.759% (inactive).

Turning to `C[C@@]12CC[C@@H]3[C@H](CCC4=CC(=O)CC[C@]43C)[C@@H]1CC[C@@H]2C(=O)COS(=O)(=O)c1ccc(Br)cc1`, the activity, negative = inhibition was 3.29% [at 11.4 µM] (inactive).

For the compound `C/C(=C\C=C/[C@@H](C)C(=O)O)[C@H]1CN[C@H](C(=O)O)[C@@H]1CC(=O)O`, the “activity, negative = inhibition” value is 3.09% (inactive).

Consider `CCCCc1nc2ccccc2c(=O)n1-c1ccc(Cl)cc1[N+](=O)[O-]`, for which the “activity, negative = inhibition” value was 8.42% (inactive).

Turning to `c1ccc([C@H]2CNCc3ccccc32)cc1`, the AC50 was 5.01 µM (active).

As to `O=c1ccc2[nH]cc(C3=CCNCC3)c2[nH]1`, the AC50 is 2.51 µM (active).

On to `OCc1cnc[nH]1`, for which the “activity, negative = inhibition” value is -1.75% (inactive).

Regarding `C=CCN1CCC2(C)c3cc(O)ccc3C[C@H]1[C@H]2C`, the AC50 is 7.94 µM (active) and 25.1 µM (active) and 631 nM (active).

As to `Cc1o[nH]c(=O)c1C[C@@H](N)C(=O)O`, the AC50 entry is “inactive”.

For `C[C@H]1CC[C@@]2(NC1)O[C@@H]1C[C@H]3[C@@H]4CC[C@@H]5C[C@@H](O)CC[C@@]5(C)[C@@H]4CC[C@]3(C)[C@@H]1[C@@H]2C`, the activity, negative = inhibition was -1.98% [at 25.6 µM] (inactive).

Regarding `N[C@H](Cc1ccc2oc3cc(=O)c4ccccc4c-3nc2c1)C(=O)O`, the “activity, negative = inhibition” value is -14.6% [at 11.4 µM] (inactive).

`O=c1cc(-c2ccc(O)c(O)c2)oc2cc(O)cc(O)c12`: the activity, negative = inhibition was -1.91% [at 25.6 µM] (inactive).

Turning to `COc1ccc2[nH]cc(C3=CCNCC3)c2c1`, the “activity, negative = inhibition” value is -4.23% (inactive).

For `Oc1ccc([C@H](O)[C@@H]2CCCCN2)cc1O`, the “activity, negative = inhibition” value is 15.6% [at 11.4 µM] (inactive).

In the case of `NNC(=O)c1ccc(O)cc1`, the “activity, negative = inhibition” value is -8.63% (inactive).

In the case of `c1cnc(N2CC[C@@]3(CCCNC3)C2)nc1`, the half-maximal activity concentration (AC50) is 7.94 µM (active).

Regarding `CCCCN1C(=O)/C(=C\c2ccco2)C(=O)N(CCc2ccccc2)C1=O`, the “activity, negative = inhibition” value is 8.02% (inactive).

With `O=[N+]([O-])c1cc([As](=O)(O)O)ccc1O`, the activity, negative = inhibition is -1.12% [at 25.6 µM] (inactive).

With `CCOC(=O)Cn1cc(C(=O)c2ccccc2F)c2ccccc21`, the “activity, negative = inhibition” value is -14.1% (inactive).

Turning to `CN(C)CC/C=C1\c2ccccc2Sc2ccc(Cl)cc21`, the AC50 is 2.51 µM (active).

As to `CCNC(=S)NC1CC2CCCC(C1)N2Cc1ccco1` (stereo not given), the concentration at half-maximal activity (AC50) was 2 µM (active).

For the compound `CC(N)Cc1ccccc1Sc1ccc(O)cc1` (stereo not given), the AC50 is 10 µM (active).

For `N[C@H](CP(=O)(O)O)C(=O)O`, the AC50 result is “inactive”.

With `COC(=O)[C@@]1(Cc2ccc(F)cc2)[C@H]2c3cc(C(=O)N(C)C)[nH]c3C[C@H]2CN1C(=O)c1ccccc1`, the “activity, negative = inhibition” value was -16.4% (inactive).

As to `CCN1CCC[C@@H](OC(=O)C(c2ccccc2)c2ccccc2)C1`, the AC50 is 1.58 µM (active).

Take `CN1CCc2nc3ccc(F)cc3c(C(N)=O)c2C1`: the “activity, negative = inhibition” value was -18.2% (inactive).

Regarding `CC[N+](C)(C)c1cccc(O)c1`, the “activity, negative = inhibition” value was 10.6% (inactive).

Turning to `COc1ccc2[nH]c3c(c2c1)CCNC3`, the half-maximal activity concentration (AC50) was 12.6 µM (active).

As for `Cc1sc2c(c1C)C(c1ccc(C(C)(C)C)cc1)=NCC(=O)N2CC(=O)Nc1nccs1`, the “activity, negative = inhibition” value is -25.8% (inactive).

For `O=C(CCCC1=NS(=O)(=O)c2ccccc2N1)N1CCC2(CC1)OCCO2`, the “activity, negative = inhibition” value was 8.08% (inactive).

Turning to `C[C@H](CCC(=O)O)[C@H]1CC[C@]2(C)[C@@H]3C(=O)C[C@H]4C(C)(C)[C@@H](O)CC[C@]4(C)[C@H]3C(=O)C[C@@]12C`, the “activity, negative = inhibition” value was -4.73% [at 11.4 µM] (inactive).

Regarding `Nc1nnnn1CCO`, the activity, negative = inhibition is 3.8% [at 11.4 µM] (inactive).

Consider `CCC1=C(C[C@H]2NCCc3cc(OC)c(OC)cc32)C[C@H]2c3ccccc3CCN2C1`, for which the AC50 is 0.316 µM (active).

As to `C[C@@]12CC[C@H](O)C[C@@H]1CC[C@@H]1[C@@H]2CC[C@@]2(C)[C@@H](C3=CC(=O)OC3)[C@H](O)C[C@]12O`, the “activity, negative = inhibition” value was 17.5% [at 11.4 µM] (inactive).

`O=C(NC1CCCCC1)NC1CC2CCC(C1)N2Cc1nnnn1Cc1ccc2c(c1)OCO2` (stereo not given): the AC50 was 6.31 µM (active).

For `C[C@@H]1CC[C@@H]2N(C1)C[C@H]1[C@@](O)([C@H](O)C[C@]3(O)[C@H]4CC[C@H]5[C@]6(O)O[C@]4(C[C@]13O)[C@@]5(C)CC[C@@H]6O)[C@@]2(C)O`, the “activity, negative = inhibition” value was 10.1% [at 11.4 µM] (inactive).

On to `N=C1c2ccccc2CN1NC(=O)c1ccc(Cl)cc1`, for which the AC50 was 0.794 µM (active).

Take `COc1ccc(NC(=O)N2CCCC3(CCN(C(=O)Oc4ccccc4)CC3)C2)cc1`: the “activity, negative = inhibition” value was -1.09% (inactive).

On to `O[Si@](CCCN1CCCCC1)(c1ccc(F)cc1)C1CCCCC1`, for which the AC50 is 0.501 µM (active).

With `C=CCN1CC[C@@]23c4c5ccc(O)c4O[C@H]2/C(=N\N=C2/CC[C@@]4(O)[C@H]6Cc7ccc(O)c8c7[C@@]4(CCN6CC=C)[C@@H]2O8)CC[C@]3(O)[C@@H]1C5`, the “activity, negative = inhibition” value was -18.6% (inactive).

With `CN1CCN(c2ncc3ncc(=O)n(C)c3n2)CC1`, the “activity, negative = inhibition” value is 10.1% (inactive).

`O=C(Nc1ccc(Cl)cc1C(=O)c1ccccc1Cl)c1ccco1`: the “activity, negative = inhibition” value is 18.6% (inactive).
